Test results published in PubChem BioAssay.

The compounds below were run against Concanavalin-A (Canavalia ensiformis) (UniProt P02866) (assay: compounds binding concanavalin A lectin – biochemical, small-molecule microarray, Alexa647 label, 635 nm, artefact control for SMM control protein annotation, primary screen (AID 1127;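 also: z combines 667 nm emission intensity with signal-to-noise across three replicate slides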)). Conditions: ConA-A647 binding fluorescence, higher = more signal.
Concanavalin-A (Canavalia ensiformis), sequence (P02866 whole entry, looked up): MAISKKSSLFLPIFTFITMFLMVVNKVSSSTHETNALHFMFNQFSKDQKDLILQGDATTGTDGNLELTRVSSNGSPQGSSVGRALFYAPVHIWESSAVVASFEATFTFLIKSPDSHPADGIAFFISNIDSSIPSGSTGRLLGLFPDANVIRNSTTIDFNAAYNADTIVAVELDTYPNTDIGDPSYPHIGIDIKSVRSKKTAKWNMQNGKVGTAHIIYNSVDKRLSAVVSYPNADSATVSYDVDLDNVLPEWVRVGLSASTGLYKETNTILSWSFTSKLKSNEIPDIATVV
`C=C(COC)/C(=C/C[C@H](OC(C)=O)c1ccc(CO)o1)c1cc(C(=O)OC)ccc1OC` was tested, and the composite z-score was -0.714.
Work on `O=C(NCCN1CCOCC1)C1N=C(c2ccc(OCCCO)cc2)N(c2ccccc2)O1` (stereo unspecified) yielded a composite z-score of 0.691.
For `COCCOC(=O)N1C(=O)[C@@]2(c3cc(C#CCCO)ccc31)[C@H](C(=O)N1CCCCCCC1)[C@H]1C(=O)O[C@H](c3ccccc3)[C@H](c3ccccc3)N1[C@@H]2c1ccc(OCCO)cc1`, the composite z-score was 1.16.
`COc1cc(Br)cc(C(O)C2C=CC3C(=O)N(C)C(=O)C3N2N2CCCCC2)c1OC` (stereo unspecified) was tested, and the composite z-score was 0.18.
`C=C(C)[C@@H]1CC=C(C(O)C2C=CC3C(=O)N(C)C(=O)C3N2Nc2ccccc2)CC1` (stereo partly specified) was tested, and the composite z-score was 0.183.
Work on `O=C(N1CCCCC1)[C@]1(Cc2ccccc2)N=C(c2ccc(OCCCO)cc2)O[C@@H]1c1ccccc1` yielded a composite z-score of 1.06.
`CC(C)c1ccc(NN2C(C(O)c3ccc(B(O)O)cc3)C=CC3C(=O)N(c4ccccc4)C(=O)C32)cc1` (stereo unspecified) gave a composite z-score of 1.06.
Work on `C=CCNC(=O)[C@@H]1[C@H]2C(=O)O[C@H](c3ccccc3)[C@H](c3ccccc3)N2[C@H](c2ccccc2OCCO)[C@@]12C(=O)N(C(=O)OCCOC)c1ccccc12` yielded a composite z-score of 1.16.
`CC(C)C(O)C1C=CC2C(=O)N(c3ccccc3)C(=O)C2N1Nc1ccc([N+](=O)[O-])cc1` (stereo unspecified) was tested, and the composite z-score was 0.726.
`COC(=O)[C@@]1(Cc2ccc(OC)cc2)[C@@H]2C(=CC(=O)[C@H]2CC(=O)C(=O)N2CCCC2)CN1C(=O)c1ccccc1` gave a composite z-score of 0.0351.
For `COC(=O)[C@@]1(Cc2ccc(OC)cc2)[C@H]2c3cc(C(=O)N(C)C)n(Cc4ccc(S(C)(=O)=O)cc4)c3C[C@H]2CN1C(=O)c1ccccc1`, the composite z-score was -1.06.
